# From publication PMC7862700, “An all-to-all approach to the identification of sequence-specific readers for epigenetic DNA modifications on cytosine”
# Experiments:
# Assay in all cases: DAPPL (digital affinity profiling via proximity ligation, sequencing); 10 mM Tris-HCl pH 7.5, 50 mM NaCl, 1 mM DTT, 4% glycerol, room temperature, 30 min; GST-TFs on glutathione beads, 16-mer random dsDNA library, 0.1% formaldehyde crosslink after washing; high values mean tight binding
# FLI1 = molecular target: T1, FLI1 (Homo sapiens, UniProt Q01543 1-452); conditions: protein: recombinant; tags: N-terminal GST; dsDNA, one strand shown
# T1 sequence: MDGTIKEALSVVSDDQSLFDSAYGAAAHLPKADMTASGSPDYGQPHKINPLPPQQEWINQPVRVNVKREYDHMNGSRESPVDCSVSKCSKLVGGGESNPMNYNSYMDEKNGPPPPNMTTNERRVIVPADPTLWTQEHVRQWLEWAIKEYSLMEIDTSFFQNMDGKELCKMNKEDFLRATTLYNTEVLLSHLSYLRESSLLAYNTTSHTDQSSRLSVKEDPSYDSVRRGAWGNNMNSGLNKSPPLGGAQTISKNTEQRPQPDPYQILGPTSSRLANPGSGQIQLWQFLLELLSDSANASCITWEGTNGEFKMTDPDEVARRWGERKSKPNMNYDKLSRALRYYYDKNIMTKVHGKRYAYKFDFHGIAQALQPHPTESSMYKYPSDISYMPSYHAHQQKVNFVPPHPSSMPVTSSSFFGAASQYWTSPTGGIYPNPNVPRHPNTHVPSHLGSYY
# How it was run: (§1)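 Beads coated with glutathione captured GST-fused human transcription factors that had been expressed in yeast, and the factors were then given DNA barcodes and pooled with a tag-only sample. The pools were incubated with 200 nmole of a random double-stranded 16-mer DNA library in Tris/NaCl/DTT/glycerol buffer for 30 min at room temperature, washed, crosslinked with 0.1% formaldehyde and proximity-ligated with BsaI/T4 ligase at 37 °C for 1 h. PCR amplification and Illumina NextSeq500 sequencing came last. Binding signal is each hexamer's read frequency for a factor divided by its frequency for the tag-only sample.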
# ELK1 = molecular target: T2, ELK1 (Homo sapiens, UniProt P19419 1-428); conditions: protein: recombinant; tags: N-terminal GST; dsDNA, one strand shown
# T2 sequence: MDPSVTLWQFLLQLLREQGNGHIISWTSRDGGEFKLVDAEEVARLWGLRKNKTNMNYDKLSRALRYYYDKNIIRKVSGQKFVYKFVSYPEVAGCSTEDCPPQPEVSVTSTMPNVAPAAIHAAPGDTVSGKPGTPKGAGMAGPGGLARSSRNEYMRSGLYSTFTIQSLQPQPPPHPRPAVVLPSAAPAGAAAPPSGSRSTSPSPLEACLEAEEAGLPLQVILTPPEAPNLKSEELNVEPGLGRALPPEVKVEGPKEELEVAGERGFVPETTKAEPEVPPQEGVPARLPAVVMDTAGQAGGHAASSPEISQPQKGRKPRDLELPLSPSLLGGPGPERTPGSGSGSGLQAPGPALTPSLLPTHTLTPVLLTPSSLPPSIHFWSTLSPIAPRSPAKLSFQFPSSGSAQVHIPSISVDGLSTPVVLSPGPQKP
# How it was run: as §1
# GABPA = molecular target: T3, GABPA (Homo sapiens, UniProt Q06546 1-454); conditions: protein: recombinant; tags: N-terminal GST; dsDNA, one strand shown
# T3 sequence: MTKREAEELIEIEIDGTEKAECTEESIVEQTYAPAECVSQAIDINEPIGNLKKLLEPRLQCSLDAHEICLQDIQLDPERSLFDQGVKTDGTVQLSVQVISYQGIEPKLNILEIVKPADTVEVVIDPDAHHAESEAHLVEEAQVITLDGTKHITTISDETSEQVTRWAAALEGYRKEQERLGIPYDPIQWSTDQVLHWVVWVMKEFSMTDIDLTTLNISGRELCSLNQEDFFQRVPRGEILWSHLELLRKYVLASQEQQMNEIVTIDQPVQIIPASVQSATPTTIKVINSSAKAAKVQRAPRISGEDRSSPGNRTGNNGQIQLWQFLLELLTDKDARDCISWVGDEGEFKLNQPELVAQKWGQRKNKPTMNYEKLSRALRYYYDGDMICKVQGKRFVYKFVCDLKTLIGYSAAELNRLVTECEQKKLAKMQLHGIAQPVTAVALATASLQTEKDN
# How it was run: as §1
# ERG = molecular target: T4, ERG (Homo sapiens, UniProt P11308 1-479); conditions: protein: recombinant; tags: N-terminal GST; dsDNA, one strand shown
# T4 sequence: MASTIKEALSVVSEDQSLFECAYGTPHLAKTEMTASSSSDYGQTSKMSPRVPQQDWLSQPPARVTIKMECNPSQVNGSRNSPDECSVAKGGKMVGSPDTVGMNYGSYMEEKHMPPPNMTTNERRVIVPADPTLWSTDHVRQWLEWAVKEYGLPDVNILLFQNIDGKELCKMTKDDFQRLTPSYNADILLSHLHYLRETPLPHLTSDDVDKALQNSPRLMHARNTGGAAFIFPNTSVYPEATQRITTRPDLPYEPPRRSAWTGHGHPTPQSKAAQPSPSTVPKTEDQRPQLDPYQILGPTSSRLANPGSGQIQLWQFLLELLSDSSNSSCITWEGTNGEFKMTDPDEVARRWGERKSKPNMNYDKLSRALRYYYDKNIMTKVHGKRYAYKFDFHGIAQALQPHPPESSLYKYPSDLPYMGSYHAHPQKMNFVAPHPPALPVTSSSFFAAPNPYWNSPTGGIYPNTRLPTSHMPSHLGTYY
# How it was run: as §1
# ELF1 = ELF1 (Homo sapiens, UniProt P32519 1-619); conditions: protein: recombinant; tags: N-terminal GST; dsDNA, one strand shown
# How it was run: as §1
# EHF = molecular target: T5, EHF (Homo sapiens, UniProt Q9NZC4 1-300); conditions: protein: recombinant; tags: N-terminal GST; dsDNA, one strand shown
# T5 sequence: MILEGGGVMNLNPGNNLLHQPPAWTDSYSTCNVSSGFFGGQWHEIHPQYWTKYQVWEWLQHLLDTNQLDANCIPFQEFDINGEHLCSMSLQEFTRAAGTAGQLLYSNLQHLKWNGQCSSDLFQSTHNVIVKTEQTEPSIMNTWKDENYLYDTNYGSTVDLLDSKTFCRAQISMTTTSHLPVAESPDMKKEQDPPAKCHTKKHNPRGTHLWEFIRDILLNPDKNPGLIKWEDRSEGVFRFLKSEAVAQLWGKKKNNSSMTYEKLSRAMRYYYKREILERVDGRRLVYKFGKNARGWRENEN
# How it was run: as §1
# SPI1 = SPI1 (Homo sapiens, UniProt P17947 1-270); conditions: protein: recombinant; tags: N-terminal GST; dsDNA, one strand shown
# How it was run: as §1
# SPIB = SPIB (Homo sapiens, UniProt Q01892 1-262); conditions: protein: recombinant; tags: N-terminal GST; dsDNA, one strand shown
# How it was run: as §1
# ELK3 = molecular target: T6, ELK3 (Homo sapiens, UniProt P41970 1-407); conditions: protein: recombinant; tags: N-terminal GST; dsDNA, one strand shown
# T6 sequence: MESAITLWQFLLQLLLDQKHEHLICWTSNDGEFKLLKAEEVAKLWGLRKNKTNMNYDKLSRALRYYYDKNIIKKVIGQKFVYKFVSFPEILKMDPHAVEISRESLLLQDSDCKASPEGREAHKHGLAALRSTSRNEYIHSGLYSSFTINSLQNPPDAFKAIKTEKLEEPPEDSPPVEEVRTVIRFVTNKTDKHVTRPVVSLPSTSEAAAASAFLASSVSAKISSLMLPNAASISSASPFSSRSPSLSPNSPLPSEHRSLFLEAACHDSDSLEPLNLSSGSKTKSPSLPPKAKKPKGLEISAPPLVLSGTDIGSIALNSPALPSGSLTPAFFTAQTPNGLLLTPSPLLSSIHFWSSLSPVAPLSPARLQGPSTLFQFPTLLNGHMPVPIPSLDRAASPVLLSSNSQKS
# How it was run: as §1
# FEV = molecular target: T7, FEV (Homo sapiens, UniProt Q99581 1-238); conditions: protein: recombinant; tags: N-terminal GST; dsDNA, one strand shown
# T7 sequence: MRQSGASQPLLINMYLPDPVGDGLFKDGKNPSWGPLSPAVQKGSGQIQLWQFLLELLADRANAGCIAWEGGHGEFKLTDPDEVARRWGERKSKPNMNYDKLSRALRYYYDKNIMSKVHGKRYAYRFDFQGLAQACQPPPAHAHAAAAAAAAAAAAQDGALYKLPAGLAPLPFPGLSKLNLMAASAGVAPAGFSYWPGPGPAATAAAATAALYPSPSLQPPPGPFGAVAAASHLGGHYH
# How it was run: as §1
# ETV5 = ETV5 (Homo sapiens, UniProt P41161 1-510); conditions: protein: recombinant; tags: N-terminal GST; dsDNA, one strand shown
# How it was run: as §1
# HSF1 = HSF1 (Homo sapiens, UniProt Q00613 1-529); conditions: protein: recombinant; tags: N-terminal GST; chain copies: 3; dsDNA, one strand shown
# How it was run: as §1
# SPIC = molecular target: T8, SPIC (Homo sapiens, UniProt Q8N5J4 1-248); conditions: protein: recombinant; tags: N-terminal GST; dsDNA, one strand shown
# T8 sequence: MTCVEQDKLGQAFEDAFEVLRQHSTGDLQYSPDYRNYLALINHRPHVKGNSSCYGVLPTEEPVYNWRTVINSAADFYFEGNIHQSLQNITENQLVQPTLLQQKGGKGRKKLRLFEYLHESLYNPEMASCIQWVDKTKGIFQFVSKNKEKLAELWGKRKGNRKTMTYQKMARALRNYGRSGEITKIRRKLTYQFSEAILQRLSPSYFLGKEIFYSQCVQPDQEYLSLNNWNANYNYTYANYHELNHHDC
# How it was run: as §1
# ELF4 = ELF4 (Homo sapiens, UniProt Q99607 1-663); conditions: protein: recombinant; tags: N-terminal GST; dsDNA, one strand shown
# How it was run: as §1
# ELK4 = molecular target: T9, ELK4 (Homo sapiens, UniProt P28324-2 1-405); conditions: protein: recombinant; tags: N-terminal GST; dsDNA, one strand shown
# T9 sequence: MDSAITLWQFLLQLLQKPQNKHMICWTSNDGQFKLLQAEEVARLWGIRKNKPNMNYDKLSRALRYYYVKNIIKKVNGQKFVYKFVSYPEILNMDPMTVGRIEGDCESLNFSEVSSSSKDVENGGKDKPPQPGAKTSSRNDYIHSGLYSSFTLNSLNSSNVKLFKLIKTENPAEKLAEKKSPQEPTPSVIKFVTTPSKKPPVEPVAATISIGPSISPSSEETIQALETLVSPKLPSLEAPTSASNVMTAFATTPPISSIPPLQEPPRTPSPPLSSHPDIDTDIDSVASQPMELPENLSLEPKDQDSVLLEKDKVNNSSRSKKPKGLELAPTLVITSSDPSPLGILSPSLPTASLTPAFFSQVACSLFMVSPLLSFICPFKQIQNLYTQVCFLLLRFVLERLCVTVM
# How it was run: as §1
# ETV2 = molecular target: T10, ETV2 (Homo sapiens, UniProt O00321 1-342); conditions: protein: recombinant; tags: N-terminal GST; dsDNA, one strand shown
# T10 sequence: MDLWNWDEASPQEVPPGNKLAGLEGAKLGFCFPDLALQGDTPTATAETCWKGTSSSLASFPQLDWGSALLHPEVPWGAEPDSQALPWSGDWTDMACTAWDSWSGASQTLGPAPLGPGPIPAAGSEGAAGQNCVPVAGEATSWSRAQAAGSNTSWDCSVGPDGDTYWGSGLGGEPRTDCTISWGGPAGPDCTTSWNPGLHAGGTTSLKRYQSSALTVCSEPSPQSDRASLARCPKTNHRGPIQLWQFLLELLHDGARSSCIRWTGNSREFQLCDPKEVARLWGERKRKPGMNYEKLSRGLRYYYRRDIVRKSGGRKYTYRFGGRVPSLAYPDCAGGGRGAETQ
# How it was run: as §1
# ELF3 = molecular target: T11, ELF3 (Homo sapiens, UniProt P78545 1-371); conditions: protein: recombinant; tags: N-terminal GST; dsDNA, one strand shown
# T11 sequence: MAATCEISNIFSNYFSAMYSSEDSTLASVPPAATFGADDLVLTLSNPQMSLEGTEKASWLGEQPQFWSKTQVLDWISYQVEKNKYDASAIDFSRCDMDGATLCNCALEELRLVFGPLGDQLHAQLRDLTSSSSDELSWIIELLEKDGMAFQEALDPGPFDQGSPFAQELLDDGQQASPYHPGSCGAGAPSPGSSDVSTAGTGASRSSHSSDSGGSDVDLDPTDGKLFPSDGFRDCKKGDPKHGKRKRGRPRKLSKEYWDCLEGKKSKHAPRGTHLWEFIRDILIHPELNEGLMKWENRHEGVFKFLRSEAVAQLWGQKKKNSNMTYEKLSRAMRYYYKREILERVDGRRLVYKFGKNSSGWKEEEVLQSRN
# How it was run: as §1
# CRX = CRX (Homo sapiens, UniProt O43186 1-299); conditions: protein: recombinant; tags: N-terminal GST; dsDNA, one strand shown
# How it was run: as §1
# ETV1 = ETV1 (Homo sapiens, UniProt P50549 1-477); conditions: protein: recombinant; tags: N-terminal GST; dsDNA, one strand shown
# How it was run: as §1
# ELF4, sequence (Q99607 whole entry): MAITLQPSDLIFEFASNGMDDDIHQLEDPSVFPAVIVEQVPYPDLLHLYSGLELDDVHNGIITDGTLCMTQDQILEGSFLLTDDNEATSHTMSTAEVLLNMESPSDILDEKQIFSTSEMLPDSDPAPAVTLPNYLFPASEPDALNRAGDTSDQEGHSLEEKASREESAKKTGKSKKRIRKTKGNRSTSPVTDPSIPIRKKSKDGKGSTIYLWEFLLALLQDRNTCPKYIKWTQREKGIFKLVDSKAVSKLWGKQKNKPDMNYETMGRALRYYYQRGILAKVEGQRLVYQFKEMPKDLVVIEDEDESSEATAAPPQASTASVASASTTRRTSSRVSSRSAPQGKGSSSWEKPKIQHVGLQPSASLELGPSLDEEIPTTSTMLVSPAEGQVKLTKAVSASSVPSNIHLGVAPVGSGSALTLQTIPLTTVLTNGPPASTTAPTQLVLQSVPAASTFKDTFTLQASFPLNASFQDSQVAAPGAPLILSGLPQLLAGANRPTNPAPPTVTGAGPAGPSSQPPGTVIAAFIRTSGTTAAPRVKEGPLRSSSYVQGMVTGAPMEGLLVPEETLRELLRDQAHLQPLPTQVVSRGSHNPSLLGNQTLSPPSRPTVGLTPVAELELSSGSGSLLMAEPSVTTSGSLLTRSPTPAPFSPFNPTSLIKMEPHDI
# ETV1, sequence (P50549 whole entry): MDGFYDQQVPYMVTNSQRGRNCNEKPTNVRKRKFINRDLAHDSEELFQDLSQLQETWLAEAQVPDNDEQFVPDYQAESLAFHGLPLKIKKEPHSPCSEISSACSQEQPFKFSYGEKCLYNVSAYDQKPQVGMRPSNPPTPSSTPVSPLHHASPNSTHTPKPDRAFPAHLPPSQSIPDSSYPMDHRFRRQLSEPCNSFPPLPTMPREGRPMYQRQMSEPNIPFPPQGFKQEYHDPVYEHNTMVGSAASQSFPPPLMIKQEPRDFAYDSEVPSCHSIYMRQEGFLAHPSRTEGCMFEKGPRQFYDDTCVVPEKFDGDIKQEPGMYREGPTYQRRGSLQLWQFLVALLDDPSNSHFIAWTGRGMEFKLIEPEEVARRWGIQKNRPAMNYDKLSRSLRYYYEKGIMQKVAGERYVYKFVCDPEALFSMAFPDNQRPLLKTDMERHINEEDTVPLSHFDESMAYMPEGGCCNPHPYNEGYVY
# CRX, sequence (O43186 whole entry): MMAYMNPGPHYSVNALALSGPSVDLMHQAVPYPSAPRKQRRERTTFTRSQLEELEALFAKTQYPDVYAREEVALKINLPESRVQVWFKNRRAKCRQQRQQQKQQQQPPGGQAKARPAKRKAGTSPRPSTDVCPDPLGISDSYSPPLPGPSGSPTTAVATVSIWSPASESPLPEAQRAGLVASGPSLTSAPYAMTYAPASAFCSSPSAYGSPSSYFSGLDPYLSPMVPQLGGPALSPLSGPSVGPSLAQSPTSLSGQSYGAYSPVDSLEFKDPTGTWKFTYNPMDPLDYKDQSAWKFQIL
# ETV5, sequence (P41161 whole entry): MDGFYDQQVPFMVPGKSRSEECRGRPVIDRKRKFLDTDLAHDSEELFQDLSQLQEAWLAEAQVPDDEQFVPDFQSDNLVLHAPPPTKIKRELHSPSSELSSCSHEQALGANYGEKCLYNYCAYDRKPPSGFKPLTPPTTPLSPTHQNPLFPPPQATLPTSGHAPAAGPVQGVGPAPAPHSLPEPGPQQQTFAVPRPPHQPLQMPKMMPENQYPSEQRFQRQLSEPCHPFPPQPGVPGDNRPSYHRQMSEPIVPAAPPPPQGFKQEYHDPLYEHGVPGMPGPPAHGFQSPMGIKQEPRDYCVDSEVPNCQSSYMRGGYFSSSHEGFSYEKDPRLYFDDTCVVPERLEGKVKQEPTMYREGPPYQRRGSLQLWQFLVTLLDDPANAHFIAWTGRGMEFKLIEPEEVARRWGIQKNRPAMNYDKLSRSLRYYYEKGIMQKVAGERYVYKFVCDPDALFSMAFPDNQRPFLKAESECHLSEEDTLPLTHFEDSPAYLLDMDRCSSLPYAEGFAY
# SPIB, sequence (Q01892 whole entry): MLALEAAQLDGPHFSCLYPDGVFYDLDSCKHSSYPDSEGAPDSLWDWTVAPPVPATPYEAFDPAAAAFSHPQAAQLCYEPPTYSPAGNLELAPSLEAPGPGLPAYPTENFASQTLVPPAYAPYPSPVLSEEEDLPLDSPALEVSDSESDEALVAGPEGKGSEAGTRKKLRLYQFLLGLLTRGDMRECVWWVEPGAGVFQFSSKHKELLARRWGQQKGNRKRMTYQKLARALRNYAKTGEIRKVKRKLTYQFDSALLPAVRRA
# ELF1, sequence (P32519 whole entry): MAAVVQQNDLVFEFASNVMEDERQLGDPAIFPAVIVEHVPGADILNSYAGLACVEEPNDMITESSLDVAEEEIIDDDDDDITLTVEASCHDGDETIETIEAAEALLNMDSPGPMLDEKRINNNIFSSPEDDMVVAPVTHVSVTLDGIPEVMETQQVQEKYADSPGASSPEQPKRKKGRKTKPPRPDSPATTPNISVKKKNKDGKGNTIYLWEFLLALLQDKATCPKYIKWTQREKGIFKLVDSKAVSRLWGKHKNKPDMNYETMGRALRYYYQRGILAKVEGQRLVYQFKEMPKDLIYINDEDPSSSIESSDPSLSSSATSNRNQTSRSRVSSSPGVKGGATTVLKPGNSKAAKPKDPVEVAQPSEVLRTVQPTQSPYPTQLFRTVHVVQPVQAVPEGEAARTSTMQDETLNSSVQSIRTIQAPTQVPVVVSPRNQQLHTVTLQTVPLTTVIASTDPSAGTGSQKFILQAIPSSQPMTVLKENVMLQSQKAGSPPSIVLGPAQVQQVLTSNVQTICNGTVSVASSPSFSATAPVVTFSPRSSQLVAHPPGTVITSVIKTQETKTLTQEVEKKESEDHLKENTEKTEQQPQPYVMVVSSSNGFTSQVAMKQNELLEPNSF
# HSF1, sequence (Q00613 whole entry): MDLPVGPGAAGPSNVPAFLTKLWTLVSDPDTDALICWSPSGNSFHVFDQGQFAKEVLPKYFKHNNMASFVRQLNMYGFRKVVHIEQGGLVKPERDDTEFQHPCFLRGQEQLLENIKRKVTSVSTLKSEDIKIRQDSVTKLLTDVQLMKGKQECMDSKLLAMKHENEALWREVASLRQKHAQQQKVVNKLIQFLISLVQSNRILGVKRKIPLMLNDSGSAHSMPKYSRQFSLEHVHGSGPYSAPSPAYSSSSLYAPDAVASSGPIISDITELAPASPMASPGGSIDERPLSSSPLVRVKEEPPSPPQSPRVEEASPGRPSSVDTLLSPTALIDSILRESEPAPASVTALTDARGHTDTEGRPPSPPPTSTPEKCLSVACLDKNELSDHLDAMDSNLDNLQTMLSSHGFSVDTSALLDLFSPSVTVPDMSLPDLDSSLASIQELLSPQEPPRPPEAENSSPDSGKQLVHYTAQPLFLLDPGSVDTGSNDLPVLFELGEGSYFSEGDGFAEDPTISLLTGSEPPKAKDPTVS
sequence,measurement,setting,value
ACGAAT,binding signal,FLI1,"1.12 fold enrichment (6-mer frequency, TF over GST control)"
same,binding signal,ELK1,"1.1 fold enrichment (6-mer frequency, TF over GST control)"
same,binding signal,GABPA,"1.22 fold enrichment (6-mer frequency, TF over GST control)"
same,binding signal,ERG,"1.07 fold enrichment (6-mer frequency, TF over GST control)"
same,binding signal,ELF1,"1.15 fold enrichment (6-mer frequency, TF over GST control)"
same,binding signal,EHF,"1.13 fold enrichment (6-mer frequency, TF over GST control)"
same,binding signal,SPI1,"1.13 fold enrichment (6-mer frequency, TF over GST control)"
same,binding signal,SPIB,"1.15 fold enrichment (6-mer frequency, TF over GST control)"
same,binding signal,ELK3,"1.13 fold enrichment (6-mer frequency, TF over GST control)"
same,binding signal,FEV,"1.17 fold enrichment (6-mer frequency, TF over GST control)"
same,binding signal,ETV5,"1.14 fold enrichment (6-mer frequency, TF over GST control)"
same,binding signal,HSF1,"1.39 fold enrichment (6-mer frequency, TF over GST control)"
same,binding signal,SPIC,"1.16 fold enrichment (6-mer frequency, TF over GST control)"
same,binding signal,ELF4,"1.11 fold enrichment (6-mer frequency, TF over GST control)"
same,binding signal,ELK4,"1.2 fold enrichment (6-mer frequency, TF over GST control)"
same,binding signal,ETV2,"1.15 fold enrichment (6-mer frequency, TF over GST control)"
same,binding signal,ELF3,"1.12 fold enrichment (6-mer frequency, TF over GST control)"
same,binding signal,CRX,"1.21 fold enrichment (6-mer frequency, TF over GST control)"
same,binding signal,ETV1,"1.14 fold enrichment (6-mer frequency, TF over GST control)"
